Data as given in PubChem BioAssay AID1159580 (chemical genetic matrix, 2015).
Where “and” joins values, the source holds several entries; their conditions need not be identical. Equal entries are not always repeated. Hit rate of the full screen: of about 5,500 compounds, about 2,000 (36%) were called active. Inconclusive results (about 18%) are left out. No stated cut-off is given here; in the data, active means normalized growth mostly below about 0.91 (no sharp cut-off); inconclusive means no clear call, values can overlap the other calls; inactive means mostly above about 0.92. This is one part of the list.

Experiment: chemical genetic growth profiling, strain panel (AID 1159580);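 further: tested at 20 µM; growth read once vehicle control cultures reached saturation at 30 °C; 1 = growth at the plate median or of vehicle wells; lower values mean less growth of the strain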
Settings: S. cerevisiae deletion strains, growth OD
[1] = locus YBR229C, strain ROT2, hits give low values
[2] = locus YCL061C, strain MRC1, hits give low values
[3] = locus YDL101C, strain DUN1, hits give low values
[4] = locus YDR150W, strain NUM1, hits give low values
[5] = locus YEL061C, strain CIN8, hits give low values
[6] = locus YHR030C, strain SLT2, hits give low values
[7] = locus YJL187C, strain SWE1, hits give low values
[8] = locus YJR075W, strain HOC1, hits give low values
[9] = locus YLR039C, strain RIC1, hits give low values
[10] = locus YMR307W, strain GAS1, hits give low values
[11] = locus YNL128W, strain TEP1, hits give low values
[12] = locus YNL153C, strain GIM3, hits give low values
[13] = locus YOL006C, strain TOP1, hits give low values
[14] = locus YAL013W, strain DEP1, hits give low values
[15] = locus YPL055C, strain LGE1, hits give low values

Measured: normalized growth

CC(=O)O[C@H]1C[C@@H](OC(C)=O)C(C)(C)C2C[C@@H](OC(C)=O)[C@]3(C)C(CC[C@@]4(C)[C@H](c5ccoc5)C(=O)[C@H]5O[C@]543)[C@]21C (stereo partly drawn)
inactive: locus YAL021C, strain ccr4, hits give low values 0.992 | locus YAL026C, strain drs2, hits give low values 0.991 | locus YAL030W, strain snc1, hits give low values 0.99 | locus YBL061C, strain skt5, hits give low values 1 | locus YBR009C, strain hhf1, hits give low values 1 | locus YBR021W, strain FUR4, hits give low values 0.966 | locus YBR023C, strain chs3, hits give low values 1.01 | locus YBR171W, strain sec66, hits give low values 1 | [1] 1.01 | locus YBR231C, strain swc5, hits give low values 1 | locus YBR279W, strain paf1, hits give low values 1 | locus YCL011C, strain gbp2, hits give low values 1.01 | locus YCL016C, strain dcc1, hits give low values 0.998 | locus YCL029C, strain bik1, hits give low values 1.01 | [2] 0.997 | locus YCL069W, strain vba3, hits give low values 1 | locus YCR088W, strain abp1, hits give low values 0.995 | locus YDL005C, strain med2, hits give low values 0.986 | locus YDL035C, strain GPR1, hits give low values 0.969 | locus YDL040C, strain nat1, hits give low values 0.995 | locus YDL074C, strain BRE1, hits give low values 0.975 | [3] 1.02 | locus YDL134C, strain PPH21, hits give low values 1.02 | locus YDL185W, strain tfp1, hits give low values 1.02 | locus YDL192W, strain arf1, hits give low values 1.01 | locus YDR001C, strain nth1, hits give low values 0.981 | locus YDR069C, strain doa4, hits give low values 0.993 | locus YDR101C, strain arx1, hits give low values 0.994 | locus YDR137W, strain rgp1, hits give low values 0.935 | [4] 1.02 | locus YDR159W, strain sac3, hits give low values 1.02 | locus YDR162C, strain NBP2, hits give low values 0.987 | locus YDR195W, strain ref2 0.985 | locus YDR297W, strain sur2, hits give low values 0.996 | locus YDR318W, strain mcm21, hits give low values 1.01 | locus YDR334W, strain swr1, hits give low values 0.991 | locus YDR335W, strain msn5, hits give low values 0.994 | locus YDR388W, hits give low values 1.04 | locus YDR392W, strain spt3, hits give low values 1.02 | locus YDR502C, strain sam2, hits give low values 1.02 | locus YEL003W, strain gim4, hits give low values 1 | locus YEL037C, strain rad23, hits give low values 1 | locus YEL061C, strain CIN8 (second series), hits give low values 0.995 | [5] 1.01 | locus YER015W, strain faa2, hits give low values 1.01 | locus YER016W, strain bim1, hits give low values 0.997 | locus YER110C, hits give low values 1.03 | locus YER111C, strain swi4, hits give low values 1 | locus YER155C, strain BEM2 (second series), hits give low values 0.998 | locus YER155C, strain BEM2, hits give low values 1.02 | locus YER167W, strain BCK2, hits give low values 1.01 | locus YFR010W, strain ubp6, hits give low values 0.989 | locus YGL078C, strain dbp3, hits give low values 1 | locus YGL086W, strain mad1, hits give low values 1.01 | locus YGL167C, strain pmr1, hits give low values 1 | locus YGL173C, strain kem1, hits give low values 1.01 | locus YGL227W, strain vid30, hits give low values 0.996 | locus YGL240W, strain doc1, hits give low values 1.01 | locus YGL248W, strain PDE1, hits give low values 1.02 | locus YGL253W, strain hxk2, hits give low values 1 | locus YGR135W, strain pre9, hits give low values 1.05 | locus YGR252W, strain gcn5, hits give low values 0.996 | locus YHR013C, strain ard1, hits give low values 1.01 | locus YHR027C, strain rpn1, hits give low values 0.99 | [6] 1.01 and 0.945 | locus YHR079C, strain IRE1 (second series), hits give low values 1.03 | locus YHR079C, strain IRE1, hits give low values 0.925 | locus YHR094C, strain hxt1, hits give low values 1.03 | locus YHR129C, strain ARP1, hits give low values 1.02 | locus YHR142W, strain chs7, hits give low values 1 | locus YHR200W, strain rpn10, hits give low values 1.02 | locus YIL066C, strain RNR3, hits give low values 0.98 | locus YIL073C, strain SPO22, hits give low values 1.01 | locus YIL125W, strain kgd1, hits give low values 1.01 | locus YIR030C, strain dcg1, hits give low values 1.02 | locus YJL092W, strain hpr5, hits give low values 1.01 | locus YJL095W, strain BCK1 (second series), hits give low values 1 | locus YJL095W, strain BCK1, hits give low values 1.03 and 0.969 | locus YJL115W, strain asf1, hits give low values 0.987 | locus YJL129C, strain trk1, hits give low values 0.973 | locus YJL134W, strain LCB3, hits give low values 1.02 | locus YJL154C, strain vps35, hits give low values 0.991 | locus YJL164C, strain tpk1, hits give low values 1 | locus YJL166W, strain qcr8, hits give low values 1.01 | locus YJL168C, strain set2, hits give low values 1.04 | locus YJL187C, strain SWE1 (second series), hits give low values 1.02 | [7] 1 | locus YJR066W, strain TOR1, hits give low values 0.888 | [8] 1.04 | locus YKL009W, strain mrt4, hits give low values 0.898 | locus YKL068W, hits give low values 1.02 | locus YKL085W, strain MDH1 (second series), hits give low values 1.01 | locus YKL085W, strain MDH1, hits give low values 1.01 | locus YKL160W, strain elf1, hits give low values 0.996 | locus YKL190W, strain CNB1, hits give low values 1.01 | locus YKR001C, strain vps1, hits give low values 0.993 | locus YKR026C, strain gcn3, hits give low values 0.997 | locus YKR091W, strain srl3, hits give low values 0.995 | locus YLL001W, strain dnm1, hits give low values 1 | locus YLL026W, hits give low values 1 | locus YLL041C, strain sdh2, hits give low values 0.994 | locus YLR027C, strain aat2, hits give low values 1.02 | [9] 1.02 | locus YLR058C, strain SHM2, hits give low values 1.01 | locus YLR102C, strain apc9, hits give low values 1.02 | locus YLR113W, strain HOG1, hits give low values 1.03 | locus YLR221C, strain rsa3, hits give low values 1 | locus YLR258W, strain gsy2, hits give low values 0.995 | locus YLR262C, strain YPT6 (second series), hits give low values 0.95 | locus YLR268W, strain sec22, hits give low values 0.982 | locus YLR320W, strain mms22, hits give low values 1 | locus YLR330W, strain CHS5, hits give low values 1.02 | locus YLR342W, strain FKS1, hits give low values 1.01 | locus YLR357W, strain rsc2, hits give low values 1.01 | locus YLR370C, strain arc18, hits give low values 1 | locus YLR371W, strain rom2, hits give low values 1.03 | locus YLR384C, strain iki3, hits give low values 0.995 | locus YLR418C, strain cdc73, hits give low values 1.05 | locus YML016C, strain PPZ1, hits give low values 1.01 | locus YML032C, strain rad52, hits give low values 0.995 | locus YML120C, strain ndi1, hits give low values 1 | locus YML124C, strain tub3, hits give low values 1.02 | locus YMR058W, strain fet3, hits give low values 0.99 | locus YMR078C, strain ctf18, hits give low values 1.01 | locus YMR125W, strain sto1, hits give low values 0.978 | locus YMR129W, hits give low values 1 | locus YMR205C, strain PFK2, hits give low values 1.01 | locus YMR223W, strain ubp8, hits give low values 1.01 | locus YMR231W, strain pep5, hits give low values 0.978 | [10] 0.931 | locus YNL067W, strain RPL9B, hits give low values 1.04 | locus YNL071W, strain lat1, hits give low values 0.996 | [11] 0.991 | [12] 1.02 | locus YNL183C, strain NPR1, hits give low values 0.904 | locus YNL209W, strain ssb2, hits give low values 1 | locus YNL233W, strain BNI4, hits give low values 0.973 | locus YNL248C, strain rpa49, hits give low values 0.969 | locus YNL250W, strain rad50, hits give low values 1.06 | locus YNL271C, strain bni1, hits give low values 1.01 | locus YNL298W, strain CLA4, hits give low values 1.01 | locus YNL307C, strain MCK1, hits give low values 1.02 | locus YNL322C, strain KRE1 (second series), hits give low values 1.01 | locus YNR049C, strain mso1, hits give low values 1.01 | locus YNR052C, strain pop2, hits give low values 1.02 | [13] 0.962 | locus YOL012C, strain htz1 1.21 | locus YOL147C, strain pex11, hits give low values 1.03 | locus YOR001W, strain rrp6, hits give low values 0.985 | locus YOR061W, strain CKA2, hits give low values 0.998 | locus YOR069W, strain VPS5, hits give low values 1.02 | locus YOR070C, strain gyp1, hits give low values 1 | locus YOR080W, strain dia2, hits give low values 1.01 | locus YOR083W, strain WHI5, hits give low values 0.991 | locus YOR106W, strain vam3, hits give low values 0.985 | locus YOR136W, strain idh2, hits give low values 1.01 | locus YOR144C, strain elg1, hits give low values 1.02 | locus YOR184W, strain ser1, hits give low values 0.965 | locus YOR231W, strain MKK1, hits give low values 0.919 | locus YOR265W, strain rbl2, hits give low values 0.997 | locus YOR270C, strain vph1, hits give low values 0.875 | locus YOR290C, strain snf2, hits give low values 1 | locus YOR316C, strain cot1, hits give low values 1.02 | locus YPL051W, strain arl3, hits give low values 1.01 | locus YPL078C, strain atp4, hits give low values 0.991 | locus YPL106C, strain sse1, hits give low values 1.05 | locus YPL240C, strain hsp82, hits give low values 0.998 | locus YPL256C, strain CLN2, hits give low values 0.994 | locus YPR119W, strain clb2, hits give low values 1.02 | locus YPR141C, strain kar3, hits give low values 1.03 | locus YPR163C, strain tif3, hits give low values 1.02 | locus YPR167C, strain met16, hits give low values 1.01 | strain wtn01, hits give low values 0.987

COC(=O)c1c(-c2cc(OC)c(OC)c(OC)c2)c2ccc(OCc3ccccn3)cc2c(=O)n1-c1ccc(N)cc1
inactive: [14] 1.02 | locus YAL040C, strain CLN3, hits give low values 1.01 | locus YCL061C, strain MRC1 (second series), hits give low values 0.999 | [4] 1.01 | locus YDR363W, strain ESC2, hits give low values 1.01 | locus YER002W, strain NOP16, hits give low values 1.03 | [10] 1.01 | [11] 1.02 | locus YNL175C, strain NOP13, hits give low values 1.03 | locus YNL197C, strain WHI3, hits give low values 1.04 | locus YNL224C, strain SQS1, hits give low values 1.04 | locus YOR083W, strain WHI5 (second series), hits give low values 1.01 | [15] 1.02

O=C(CCCCCCCCC(=O)c1ccccc1)c1ccccc1
inactive: [14] 0.996 | [1] 1 | [2] 1.01 | [3] 1.01 | [4] 0.918 | [5] 1.01 | locus YGR078C, strain PAC10, hits give low values 1.02 | [6] 0.964 | locus YHR087W, strain rtc3, hits give low values 1.05 | [7] 1.02 | locus YJR043C, strain POL32, hits give low values 1.01 | [8] 0.987 | [9] 1.04 | locus YLR058C, strain SHM2 (second series), hits give low values 0.998 | locus YLR085C, strain ARP6, hits give low values 0.998 | locus YLR262C, strain YPT6, hits give low values 1.04 | locus YML094W, strain GIM5, hits give low values 1.01 | locus YMR219W, strain ESC1, hits give low values 0.999 | locus YMR263W, strain SAP30, hits give low values 1 | [12] 0.994 | locus YNL298W, strain CLA4 (second series), hits give low values 1.05 | locus YNL322C, strain KRE1, hits give low values 1 | locus YNR030W, strain Alg12, hits give low values 1.01 | [13] 1.01 | [15] 0.981 | locus YPL241C, strain CIN2, hits give low values 1 | locus YPR135W, strain CTF4, hits give low values 1
